Source: PubChem BioAssay (Broad Institute)
Most compounds without a hit are left out; they make up all but 3.1% or so of the library.
esBAF inh: blocks esBAF chromatin remodeling in mouse ES cells; Bmi1-luciferase knock-in reporter, 24 h; 100% = twice the neutral-well signal; reporter increase, % at 12.5 µM; 2% of 350,000 active; AID 602393; in the data active = activation above about 40%; inconclusive = no clear call, values can overlap the other calls;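 also: 0% = median of the plate's neutral control wells and 100% = double that signal; a rise in the Bmi1 reporter signal indicates esBAF inhibition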
MITF TRPM1 HTS: MITF TRPM1 promoter activation in melanoma cells | SK-MEL-5 TRPM1-promoter luciferase, 24 h; % of positive control, neutral wells = 0 | activation, % at 12.5 µM | 0.75% of 300,000 active;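 active = mean activation of at least 80% with every replicate also reaching 80%; inconclusive = mean reaches 80% but some replicate falls short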;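 also: 0% = neutral control wells and 100% = parthenolide positive control wells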
Statin myotox sup: protects C2C12 myotubes from simvastatin toxicity | rescue of ATP level, % at 7.49 µM | 0.78% of 330,000 active | ATP luminescence, 48 h; scaled: DMSO 0, geranylgeraniol control 100 | AID 602340;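 active = mean ATP rescue above about 67%, or every replicate alone reaching that limit, limit read from the data, passing the limit was not always enough; inconclusive = no clear call, values can overlap the other calls; inactive = mean under the limit and some replicate under it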;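 also: myotubes were challenged with 10 µM simvastatin during compound exposure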
Wnt bcat act: activators of Wnt/beta-catenin signaling. Wnt/beta-catenin reporter cell assay, activator, plate reader. activation, % at 9.35 µM. 1.2% of 300,000 active; in the data active = activation above about 30%, passing the limit was not always enough; inconclusive = no clear call, values can overlap the other calls;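 also: 0% = neutral control wells and 100% = positive control wells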
Rtt109 HAT inh: C. albicans Rtt109 histone acetyltransferase inhibition. Q5AAJ8. purified Rtt109/Vps75, ThioGlo CoA-SH fluorescence, 4 h. inhibition, % at 34.9 µM. 0.16% of 330,000 active;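 active = inhibition of at least 50% in every replicate; inconclusive = best replicate reaches 50% inhibition but some replicates fall short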
Target sequence (Q5AAJ8 whole entry, looked up): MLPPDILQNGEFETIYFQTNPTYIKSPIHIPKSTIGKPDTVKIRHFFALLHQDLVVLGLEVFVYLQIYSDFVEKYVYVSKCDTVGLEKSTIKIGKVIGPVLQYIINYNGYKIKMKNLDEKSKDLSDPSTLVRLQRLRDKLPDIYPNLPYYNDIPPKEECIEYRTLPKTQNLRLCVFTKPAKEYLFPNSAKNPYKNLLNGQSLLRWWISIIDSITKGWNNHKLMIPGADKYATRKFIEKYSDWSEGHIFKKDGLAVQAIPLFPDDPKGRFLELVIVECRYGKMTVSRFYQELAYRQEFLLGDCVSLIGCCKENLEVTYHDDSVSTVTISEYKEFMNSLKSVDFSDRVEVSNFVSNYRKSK
* = called active by the depositor; ? = inconclusive; . = no result shown; ! = repeats disagree.

SMILES	esBAF inh	MITF TRPM1 HTS	Statin myotox sup	Wnt bcat act	Rtt109 HAT inh
O=C(NCCN1C(=O)C2C3C=CC(C3)C2C1=O)Nc1cccnc1 (stereo not given)	3	-10	-1	-1	0
O=C(C[C@H]1CC[C@@H](NC(=O)C2CC2)[C@H](CO)O1)NCCCN1CCOCC1	-2	.	-3	.	.
CN(C)C(=O)C[C@H]1C=C[C@H](NC(=O)C2CC2)[C@@H](CO)O1	-8	.	1	.	.
O=C(O)Cc1csc(NC(=O)c2ccco2)n1	-2	.	.	0	1
CCNC(=O)C[C@H]1CC[C@H]2[C@H](COc3ccc(NC(=O)Nc4cccc(C)c4)cc3C(=O)N2C)O1	7	.	7	.	.
O=C(NC1CC1)c1sc2ccccc2c1Cl	47*	45	-4	8	7
O=C(Nc1cccc2ccccc12)C12CC3CC(C1)CC(n1cnc([N+](=O)[O-])n1)(C3)C2	-7	.	69*	-3	0
c1csc(-c2nc3ccccc3[nH]2)c1	46*	33	15	.	-1
C[C@@H]1CN([C@H](C)CO)C(=O)c2cc(NC(=O)c3ccncc3)ccc2O[C@@H](C)CCCCO[C@H]1CN(C)C(=O)Nc1cccc2ccccc12	7	.	59	.	.
Cc1ccc(NC(=O)C2Cc3ccccc3O/C2=N\O)cc1C (stereo not given)	?	60	1	9	0
COc1ccc(/C(C)=N/Nc2nncc3ccccc23)cc1	-3	109*	-16	37*	-8
COc1ccc2cc(CCNC(=O)c3ccco3)c(=O)[nH]c2c1	37	54	6	34*	1
Cc1ccc(-c2cc3nc(-c4ccccc4)cc(N)n3n2)cc1	.	64	.	42*	-4
COc1ccc(N(CC(=O)Nc2cccc(SC)c2)S(C)(=O)=O)cc1	45*	29	19	.	2
COc1ccc(S(=O)(=O)Nc2ccc3c(c2)CC(=O)N([C@H](C)CO)C[C@@H](C)[C@H](CN(C)Cc2ccc(C(F)(F)F)cc2)O3)cc1	3	.	79*	.	.
O=C(Nc1cccc(S(=O)(=O)C(F)F)c1)c1ccc(S(=O)(=O)N2CCOCC2)cc1	-2	.	95*	-3	28
COc1cccc(NC(=O)C[C@@H]2CC[C@H]3[C@H](COc4ccc(NC(=O)C5CCOCC5)cc4C(=O)N3C)O2)c1	3	.	31	.	.
O=C(C[C@@H]1CC[C@H]2[C@@H](COC[C@@H](O)CN2Cc2ccc(C(F)(F)F)cc2)O1)N1CCc2ccccc2C1	2	.	40	.	.
O=C(CN1CCOCC1)N1CCCCN2[C@H](CO)[C@H](c3ccc(C#Cc4ccccc4F)cc3)[C@@H]2C1	-3	.	-15	.	.
COc1ccc(/C=C/C(=O)c2c(O)cc(C)oc2=O)c(OC)c1	64*	10	.	15	-24
C[C@@H]1CN([C@H](C)CO)C(=O)c2cccc(NC(=O)c3nc4ccccc4s3)c2O[C@H]1CN(C)C(=O)NC1CCCCC1	3	.	56	.	.
c1ccc(Oc2cccc(OCCCCSc3ncccn3)c2)cc1	-3	4	-5	-2	.
C[C@H]1CN([C@@H](C)CO)C(=O)c2cc(C#CCN(C)C)cnc2O[C@H]1CN(C)C(=O)c1ccc2c(c1)OCO2	3	.	3	.	.
O=C(Nc1ccc2ccccc2n1)c1ccccc1	1	29	-12	18	5
CC(C)S(=O)(=O)c1cnc(N2CCOCC2)nc1N	.	.	.	40*	2
SMILES	esBAF inh	MITF TRPM1 HTS	Statin myotox sup	Wnt bcat act	Rtt109 HAT inh
C[C@@H]1CN([C@H](C)CO)C(=O)c2cc(C#Cc3ccncc3)cnc2O[C@@H]1CN(C)C(=O)CN(C)C	-2	.	10	.	.
Cc1nnc(NC(=O)c2oc3ccccc3c2C)s1	.	22	.	25	12
O=C(NCCCc1ccccc1)c1ccc(F)cc1	64*	.	3	.	4
O=C(Nc1sc2c(c1C(=O)O)CCCC2)c1cccs1	56*	33	-8	.	-5
Cc1cccc(NC(=O)CCCc2ccccc2)c1	63*	.	-1	17	3
O=C(Nc1ccccc1F)c1ccn[nH]1	.	10	.	16	4
CCCCOc1ccc2ccccc2c1C=O	73*	55	-12	8	1
COc1cc(NC(=O)[C@@H]2CCCN2S(=O)(=O)c2cccc3cccnc23)cc(OC)c1OC	-1	-6	87*	-1	-2
C[C@@H]1CCCCO[C@@H](CN(C)C(=O)Nc2ccc3c(c2)OCO3)[C@H](C)CN([C@H](C)CO)C(=O)c2cc(NC(=O)c3ccncc3)ccc2O1	14	.	.	.	.
Clc1cc2nc(-c3cccnc3Cl)[nH]c2cc1Cl	20	89*	-15	47*	5
COCCn1c(C)cc(C(=O)CSc2nnc3ccccn23)c1C	-72	-58	-4	-3	-5
COc1ccc(NC(=O)Nc2cccc3c2O[C@H](CN(C)Cc2ccccc2)[C@H](C)CN([C@H](C)CO)C3=O)cc1	-7	.	-26	.	.
CO[C@@H]1CN(C)C(=O)c2ccc(NC(=O)c3nc4ccccc4s3)cc2OC[C@H](C)NC[C@H]1C	7	.	0	.	.
C[C@@H]1CN([C@@H](C)CO)C(=O)c2cccc(NC(=O)c3ccncc3)c2O[C@H]1CN(C)Cc1ccc(Cl)c(Cl)c1	7	.	-11	.	.
O=[N+]([O-])c1ccc2oc(C3CCCCC3)nc2c1	44*	79	-8	19	-7
CC1CCN(S(=O)(=O)CCNC(=O)c2ccccc2)CC1	3	-4	0	-4	-12
C(=N\Nc1nc2ccccc2[nH]1)/c1cccs1	67*	58	-12	51*	7
CC(=O)N[C@H]1CC[C@@H](CCNC(=O)C2CCCC2)O[C@@H]1CO	7	.	0	.	.
CC(C)c1ccc(NC(=O)COc2ccc(F)cc2C(=O)c2cnn(-c3ccccc3)c2)cc1	.	39	.	.	2
C[C@@H]1CN([C@@H](C)CO)C(=O)c2cccc(NS(=O)(=O)c3cn(C)cn3)c2O[C@H]1CN(C)C(=O)Nc1ccc2c(c1)OCO2	33	.	19	.	.
COc1ccc(Cn2c(-c3ccco3)nc3oc4ccccc4c(=O)c3c2=O)cc1	68*	.	3	7	-5
O=C(c1cccs1)N1CCN(C2CCN(Cc3ccccc3)CC2)CC1	-1	-7	101*	-1	-5
COc1cccc(C(=O)Nc2nc3c(c(=O)[nH]2)CCCC3)c1	26	30	96*	17	0
O=C(/C=C/c1cn(CC(O)CN2CCCCC2)c2ccccc12)c1ccccc1 (stereo not given)	.	.	.	-8	53*
CC(C)(C)OC(=O)N1CCC(C(=O)Nc2ccc3c(c2)CCC3)CC1	75*	?	2	27	23
SMILES	esBAF inh	MITF TRPM1 HTS	Statin myotox sup	Wnt bcat act	Rtt109 HAT inh
O=c1cc(-c2ccco2)oc2c1ccc1ccccc12	17	10	103*	-2	-3
COc1ccc(C(=O)c2cn[nH]c2-c2cc(Cl)ccc2O)cc1	-3	3	144*	-3	-11
CC(=O)C(/C=N/c1cc(-c2ccc(C)cc2)nn1-c1ccccc1)=C(\C)O	.	42	.	38*	-2
CC(C)Oc1ccc(C2CC(=O)N(c3ccc(C(=O)O)cc3)C2=O)cc1 (stereo not given)	-1	3	.	-1	3
Cc1ccc(CCNC(=O)C2CCC(=O)N(Cc3ccccc3F)C2)o1 (stereo not given)	55*	25	-3	17	-3
CC(C)c1ccc(/C=N/N2CCCCC2)cc1	.	98*	.	45*	-1
Clc1ccc(CSc2ccc(-c3ccco3)nn2)cc1	.	65	.	13	0
